From PubChem
Rows were chosen to be rich in hits. Some 2.1% of all compounds tested hit in one or more screens of this group.
YB-1 expression – inhibitors of YB-1 gene expression, primary screen, cell-based, fluorescence | delta delta Cp (YB-1 minus CDIP) (concentration not given with the values) | 0.37% of 30,000 active | AID 434959, 2010 | U2OS, qRT-PCR YB-1 vs CDIP delta delta Cp, 16 h; stronger effect = higher value; zero = DMSO, each unit about twofold;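 active = delta delta Cp rounded down to an integer at or above 3, about 3 SD of DMSO wells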;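 also: higher means less YB-1 transcript or more CDIP transcript relative to DMSO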
U2OS ROS induce – ROS inducers in U2OS cancer cells, primary screen, cell-based, H2DCF-DA fluorescence; U2OS ROS induction; ROS induction (% of piperlongumine), % at 10 µM; 2% of 46,000 active; AID 624156, 2012; in the data active = ROS induction above about 79%, passing the limit was not always enough;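 also: 0% = DMSO vehicle median and 100% = reference compound median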
The depositor's hits bear a star; · = no result given.

SMILES | YB-1 expression | U2OS ROS induce
C[C@H]1CN([C@@H](C)CO)C(=O)Cc2cc(NS(=O)(=O)c3cccs3)ccc2O[C@H]1CN(C)Cc1ccc(-c2ccccc2)cc1 | -0.23 | 46
CCCNC(=O)c1ccc2nc(N3CCCCC3)sc2c1 | · | -12
COC(=O)C1=CN(c2ccc(F)cc2)C=C(C(=O)OC)C1c1cccc(O)c1 | · | 44
COc1cc(C2NC(=S)NC(C)=C2C(=O)Nc2ccccc2Cl)ccc1OCC#N (stereo unspecified) | · | 103*
CC(C)c1cc(NC(C)c2ccccc2)n2c(nc3ccccc32)c1C#N (stereo unspecified) | · | 257*
CSc1nnc2c(n1)OC(C)Nc1ccccc1-2 (stereo unspecified) | -0.34 | 32
CC(=O)O[C@H]1[C@H](Oc2ccccc2COC(=O)C2(O)C=CCCC2=O)O[C@H](CO)[C@@H](O)[C@@H]1O (stereo partly specified) | -0.46 | -5
C[C@@H]1CN([C@H](C)CO)C(=O)c2cc(NC(=O)NC3CCCCC3)ccc2O[C@@H]1CN(C)Cc1ccc(-c2ccccc2)cc1 | 0.16 | -2
CCN(CC)C(=O)c1cccc(C(=O)N(CC)CC)c1 | · | -10
COCC(C)NC(=O)Cn1nc(C)c(NC(=O)c2cc(-c3ccccc3F)no2)c1C (stereo unspecified) | · | -1
CCOC(=O)c1cnc2c(cnn2CC)c1NN=C(C)C | 4.9* | 7
C[C@H](CO)N1C[C@H](C)[C@@H](CN(C)Cc2ccc(Oc3ccccc3)cc2)Oc2ccc(NC(=O)Cc3cn(C)c4ccccc34)cc2C1=O | 0.26 | 113*
CC(C)(C)c1cc(C(=O)NCc2cccs2)cc(C(=O)NCc2cccs2)c1 | · | 22
COc1cccc(C2CC(c3cccs3)=NN2C(=O)CSc2nncn2C)c1OC (stereo unspecified) | · | 0
CC(C)CNS(=O)(=O)c1ccc(F)cc1 | · | -11
CC(C)(C)C(=O)OC[C@H]1O[C@@H](n2cnc3c(N)ncnc32)C[C@@H]1OC(=O)C(C)(C)C | 8.3* | -2
COc1cccc(CNC(=O)c2cnn3c(C)c(Cc4c(C)cc(C)cc4C)c(C)nc23)c1 | · | 142*
CC1CCCCN1S(=O)(=O)c1ccc(C(=O)Nc2cccc(-c3nc4ccccc4[nH]3)c2)cc1 (stereo unspecified) | · | 204*
COc1ccc(C(=O)N2CCc3ccccc32)cc1OC | · | 14
CCCCN(C)C(=O)Cn1ncc2c3ccccc3n(C)c2c1=O | · | -7
O=C(CSc1cn(CC(=O)N2CCOCC2)c2ccccc12)NCc1ccco1 | · | -9
COCCOC(=O)N1C(=O)[C@@]2(c3cc(C#CCC(C(=O)OC)C(=O)OC)ccc31)[C@H](c1ccc(OCCO)cc1)N1[C@H](c3ccccc3)[C@H](c3ccccc3)OC(=O)[C@H]1[C@@H]2C(=O)N1CCN(c2ncccn2)CC1 | 0.11 | 112*
CCn1c(SCC(=O)N2CCN(c3ccccc3)CC2)nnc1-c1cc2cc(Cl)ccc2o1 | · | -12
CCOC(=O)c1cnc2ccccc2c1NCCc1ccccc1 | · | 113*
Nc1cc(N)nc(SCC(=O)N2CCN(c3ccc(Cl)cc3)CC2)n1 | · | 86*
SMILES | YB-1 expression | U2OS ROS induce
C=CCN1C(=O)[C@@]2(O[C@@H](CCO)[C@H]([Si](C)(C)c3ccc(OC)cc3)[C@H]2C)c2cc(I)ccc21 | 0.2 | 94*
C[C@H](CO)N1C[C@H](C)[C@@H](CN(C)Cc2ccc(Oc3ccccc3)cc2)Oc2ccc(NC(=O)NC3CCCCC3)cc2C1=O | -0.0026 | 87*
COC(=O)CNC(c1ccccc1)c1cc(Br)ccc1NC(=O)c1ccccc1Cl (stereo unspecified) | · | 97*
CCOc1ccc(C(=O)CC(=O)C(=O)OC)cc1 | · | 0
C[C@@H]1CN([C@H](C)CO)C(=O)Cc2cc(NS(=O)(=O)c3cn(C)cn3)ccc2O[C@H]1CN(C)C(=O)Nc1cccc2ccccc12 | 0.058 | 8
CC(C(=O)N1CCc2ccccc21)N1C(=O)c2ccccc2C1=O (stereo unspecified) | · | -5
COc1ccc(CCNc2nc3c(c(C(F)(F)F)n2)CC(C)CC3)cc1OC (stereo unspecified) | · | -3
COc1ccc(C#Cc2ccc3c(c2)[C@]2(C(=O)N3)[C@H](C(=O)N3CCc4cc(OC)c(OC)cc4C3)[C@H]3C(=O)O[C@H](c4ccccc4)[C@H](c4ccccc4)N3[C@@H]2c2ccc(OCCO)cc2)cc1 | -0.23 | 23
CC(=O)N1N=C(c2c(-c3ccccc3)c3cc(Cl)ccc3[nH]c2=O)CC1c1ccco1 (stereo unspecified) | · | 109*
Cc1cc(/C=C2/C(=N)N3C=CSC3=NC2=O)c(C)n1-c1ccccc1 | · | 220*
Cc1ccc(-c2nc3c(cnn3-c3ccccc3)c(=O)n2-c2cccc(C)c2)cc1 | · | 187*
